Results as given in PubChem BioAssay AID463173 (ICCB-Longwood Screening Facility, Harvard Medical School, 2010).
About 1,700 (3.3%) of roughly 52,000 compounds were called active. No stated cut-off is given here; in the data, active means survival mostly below about 52% (no sharp cut-off); inactive means mostly above about 56%. The sample as a whole holds a higher share of actives than the screen did.

Test system: Wild type
Assay: S. aureus survival, RN4220 and DeltatarO strains – OD600, teichoic acid synthesis inhibitors, primary screen (AID 463173)
Conditions: S. aureus RN4220 wild type/DeltatarO growth, OD600, 18 h, active compounds read low, screened at 18.75 µg/mL (by protocol)

Structure (SMILES)	survival
O=C(Cn1ccc2cc(S(=O)(=O)N3CCCCC3)ccc21)NCCc1ccccc1Cl	-6% (active)
COC(=O)COc1ccc(Oc2nc(NC(C)(C)C)nc(N(C)C)n2)nn1	85% (inactive)
CCc1c(C)nc2nncn2c1Nc1cccc(C)c1	91% (inactive)
Cc1ccc(Nc2c(-c3cc(Br)ccc3F)nc3cc(C)ccn23)cc1	0% (active)
COc1ccc(Nc2nc(-c3ccccc3F)nc3ccccc23)cc1OC	71% (inactive)
COc1ccc(-c2cnc(NCc3ccc(C)cc3)n2C)cc1	108% (inactive)
CC(C)Oc1ccc(CNC(=O)C2CCN(Cc3cc4ccccc4n3Cc3ccccc3)CC2)cc1	93% (inactive)
Cc1cc(C)c(NC(=O)C(=O)NCCc2csc(-c3ccc(F)cc3)n2)c(C)c1	76% (inactive)
CCN(CC)S(=O)(=O)N1CCN(S(=O)(=O)N2CCOCC2)CC1	118% (inactive)
Cc1cccc(NC(=O)NCCn2c(=O)oc3ccc(C)cc32)c1	88% (inactive)
Cc1ccc2nc(Cl)c3cc(C(=O)NC4CCCCC4)sc3c2c1	76% (inactive)
C=C(C)CSc1nc2sc3c(c2c(=O)n1-c1ccccc1)CCC(C)C3 (stereo not given)	67% (inactive)
Cc1sc2nc(SCC(=O)N(CCO)CCO)n(C3CCCCC3)c(=O)c2c1C	106% (inactive)
Cc1cccc(C(=O)Nc2cccc(OCc3cc(=O)n4ccccc4n3)c2)c1	72% (inactive)
CCCCN(CCCC)c1ncnc2c1cnn2-c1cccc(C)c1	91% (inactive)
Cc1cccc(OCC(=O)N2CCC(c3nc4ccccc4o3)CC2)c1C	72% (inactive)
CCOC(=O)C1NC(=O)CC1c1ccccc1 (stereo not given)	99% (inactive)
Cc1ccc(-c2nn(-c3ccc(F)cc3F)c3c2cnc2ccc(F)cc23)cc1	65% (inactive)
COc1ccc(NC(=O)CSc2ccc(-c3cccs3)nn2)cc1	89% (inactive)
Cc1cc(NC(=O)c2ccc(Cl)c(Cl)c2)ccc1NC(=O)c1ccco1	95% (inactive)
COc1cccc(Cc2nc3ccccc3nc2SCC(=O)Nc2cc(OC)ccc2OC)c1	60% (inactive)
Cc1nc2c(cnn2-c2ccccc2)c(=O)n1-c1ccccc1	126% (inactive)
O=C(CSc1nc(-c2cccs2)cc(C(F)(F)F)n1)Nc1ccccc1Cl	99% (inactive)

Structure (SMILES)	survival
Cc1ccc(N2CCN(S(=O)(=O)c3nnc(NC(=O)c4ccc(C(C)C)cc4)s3)CC2)cc1	82% (inactive)
CCc1ccc(OC(C)c2nc(-c3ccc(-n4cccc4)cc3)no2)cc1 (stereo not given)	-4% (active)
C=Cc1ccc(CN2C(=O)N(c3ccc(CC)cc3)S(=O)(=O)c3ccccc32)cc1	1% (active)
O=c1cc(O)c2ccccc2[nH]1	135% (inactive)
COc1ccc(NC(=O)CN2C(=O)CCc3cc(S(=O)(=O)N4CCOCC4)ccc32)c(OC)c1	66% (inactive)
COc1ccccc1CNC(=O)CN1C(=O)c2cccnc2Oc2ccccc21	64% (inactive)
O=C(COC(=O)CCCC1=NS(=O)(=O)c2ccccc2N1)Nc1ccc(Br)cc1	81% (inactive)
CCn1c2ccccc2c2cc(CN3CCN(Cc4ccc(Cl)cc4)CC3)ccc21	-2% (active)
Cc1cccc(OC(=O)c2cc(-c3ccc4c(c3)OCCO4)on2)c1C	-6% (active)
CCOc1ccccc1NC(=O)Cn1nc2c3cc(F)ccc3n(Cc3cccc(C)c3)cc-2c1=O	81% (inactive)
CN1CCN(c2ncc3c(n2)CCN(Cc2cc(Br)cs2)C3)CC1	129% (inactive)
CCOC(=O)C(Cc1ccccc1)N1C(=O)c2ccccc2C1=O (stereo not given)	104% (inactive)
COc1ccccc1OCCn1c(C(C)Oc2ccccc2)nc2ccccc21 (stereo not given)	76% (inactive)
CCS(=O)(=O)c1ccccc1C(=O)Nc1ccc(-c2nc3ccccc3s2)cc1	77% (inactive)
COc1cccc(CNC(=O)c2ccc(NC(=O)N3CCCCc4ccccc43)cc2)c1OC	73% (inactive)
O=C(c1cccc(Cl)c1)N1CCC(c2nc3c(nnn3Cc3ccc(F)cc3F)c(=O)[nH]2)CC1	9% (active)
COc1nnc(-c2ccc(N3CCCCC3)c(NC(=O)c3ccc(Cl)cc3)c2)c2ccccc12	96% (inactive)
CCCCc1nn2c(=O)cc(COC(=O)c3cccc(NC(=O)c4cccc(Cl)c4)c3)nc2s1	85% (inactive)
CCOc1ccc(CNC(=O)CCC(=O)N2Cc3ccccc3Oc3ncccc32)cc1	0% (active)
O=C(COCc1cc(-c2cccs2)on1)Nc1cccc(Cl)c1Cl	59% (inactive)
COc1ccc(N2CCN(C(=O)c3cccc(NC(=O)c4nsc5ccccc45)c3)CC2)cc1	131% (inactive)
O=C(/C=C/c1ccccc1)NC1CCSC1=O (stereo not given)	108% (inactive)
